Only some compounds are listed: those with a hit (about 22% of all), similar ones and a draw of the others.
CYP2C9 inh: inhibitors of human CYP2C9. P11712. CYP2C9 Supersomes, luciferin-H conversion, luminescence. inhibition, % at 5 µM. 96,000 tested, 20% active;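 active = blocking of liver enzyme CYP2C9 beyond about 50% at 5 µM, limit read from the data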
Target sequence (P11712 whole entry, looked up): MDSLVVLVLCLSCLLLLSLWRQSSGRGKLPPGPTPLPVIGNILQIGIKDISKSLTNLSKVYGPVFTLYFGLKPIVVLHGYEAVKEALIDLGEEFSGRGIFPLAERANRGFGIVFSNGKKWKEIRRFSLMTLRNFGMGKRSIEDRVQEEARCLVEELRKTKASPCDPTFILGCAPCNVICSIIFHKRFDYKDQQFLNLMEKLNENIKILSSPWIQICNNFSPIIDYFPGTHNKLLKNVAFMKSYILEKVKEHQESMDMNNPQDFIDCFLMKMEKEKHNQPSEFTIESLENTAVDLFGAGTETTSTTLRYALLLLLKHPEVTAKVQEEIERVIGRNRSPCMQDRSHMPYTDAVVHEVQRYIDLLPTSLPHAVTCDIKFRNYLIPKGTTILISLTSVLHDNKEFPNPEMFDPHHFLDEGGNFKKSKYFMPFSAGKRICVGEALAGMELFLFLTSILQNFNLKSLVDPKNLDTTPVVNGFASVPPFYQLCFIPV
CYP2C19 inhib: human CYP2C19 inhibition | CYP2C19 Supersomes, luciferin-H EGE luminescence, 30 min | inhibition, % at 5 µM | 96,000 tested, 21% active | AID 778;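 active = CYP2C19 inhibition above a set limit at 5 µM in the primary screen, cut at about 50% in these data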;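 note: plate controls were negative control wells for no effect and 2.5 mM tranylcypromine positive control for full effect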
cytoskel mod: cytoskeleton assembly modification; HUVEC TNFa F-actin phalloidin imaging, high content; inhibition, % at 2 µM; 91,000 tested, 0.18% active;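 active = inhibition above the batch mean plus 3 SD and confirmed as a hit by visual image inspection, cut at about 30% in these data, passing the limit was not always enough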
CYP2C9 act: activators of human CYP2C9 | recombinant CYP2C9, luciferin-H conversion, luminescence; stronger effect = higher value; factor 1 = untreated enzyme, 0 = blocked | 96,000 tested, 1.4% active | activation factor at 5 µM | AID 1024 | P11712;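 active = activation factor of 2 or more for CYP2C9 at a 5 µM dose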;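 note: 0 = sulfaphenazole-blocked wells and 1 = vehicle-only wells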
CYP2C19 activ: cytochrome P450 2C19 (human) activation | P33261 | recombinant CYP2C19, luciferin-H EGE luminescence; stronger effect = higher value; 0 = fully inhibited enzyme, 1 = untreated enzyme | activation factor at 5 µM | 96,000 tested, under 10 active | AID 1025;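 active = activation factor of at least 2 at 5 µM in the primary screen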;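 note: 0 = wells with 2.5 mM tranylcypromine and 1 = vehicle-only wells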
E-sel TNF inh: blocks E-selectin expression induced by TNF alpha. HUVEC TNFa-induced E-selectin immunofluorescence, high content. inhibition, % at 2 µM. 120,000 tested, 0.71% active;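 active = inhibition above the batch mean plus 3 SD, and confirmed as a hit on visual image review, cut at about 43% in these data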;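 note: 0% = TNF-stimulated DMSO wells and 100% = unstimulated control wells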
* = called active by the depositor.

`Cc1ccc(S(=O)(=O)NCCC(=O)NC2CCCC2)cc1` gave CYP2C9 inh -148, CYP2C19 inhib 13, cytoskel mod 3, CYP2C9 act 2.5*, CYP2C19 activ 0.9 and E-sel TNF inh -14.
For CCOC(=O)c1ccc(CSc2n[nH]c(C)n2)o1 the results were CYP2C9 inh 20, CYP2C19 inhib 65*, cytoskel mod -17, CYP2C9 act 0.8 and CYP2C19 activ 0.3.
For CCOC(=O)c1c(NC(=O)C(F)(OC)C(F)(F)F)sc(C(=O)N2CCCCC2)c1C (stereo not drawn) the results were CYP2C9 inh 76*, CYP2C19 inhib 24, cytoskel mod 5, CYP2C9 act 0.2, CYP2C19 activ 0.8 and E-sel TNF inh -57.
`CC(=O)Nc1ccc(OCC(O)CN2CCN(c3cc(Cl)ccc3C)CC2)cc1` (stereo not drawn) gave CYP2C9 inh 61*, CYP2C19 inhib 84*, cytoskel mod -3, CYP2C9 act 0.4, CYP2C19 activ 0.2 and E-sel TNF inh 11.
CCOc1ccc(-c2nc(N)ncc2-c2ccccc2)c(O)c1 was read as CYP2C9 inh 27, CYP2C19 inhib 12, cytoskel mod 4, CYP2C9 act 0.7, CYP2C19 activ 0.9 and E-sel TNF inh -17.
Screening CCOC(=O)c1[nH]c(C)c(C(=O)N2CCc3c([nH]c4ccccc34)C2c2ccccn2)c1C (stereo not drawn) returned E-sel TNF inh -5.
c1ccc(-n2nnnc2Oc2cccc3cccnc23)cc1 was read as CYP2C9 inh -166, CYP2C19 inhib 90*, cytoskel mod 12, CYP2C9 act 2.7*, CYP2C19 activ 0.1 and E-sel TNF inh -27.
For CC(C(=O)Nc1cccc([N+](=O)[O-])c1)n1nnc2ccccc21 (stereo not drawn) the results were CYP2C9 inh 79*, CYP2C19 inhib 53*, cytoskel mod 7, CYP2C9 act 0.2, CYP2C19 activ 0.5 and E-sel TNF inh -4.
Screening CN(C)c1nc(SCc2ccccc2)nc(N2CCOCC2)n1 returned CYP2C9 inh 9, CYP2C19 inhib 33, cytoskel mod -31, CYP2C9 act 0.9, CYP2C19 activ 0.7 and E-sel TNF inh -6.
`CCS(=O)(=O)N1Cc2ccccc2CC1C(=O)OCC(=O)Nc1ccc(SC(F)F)cc1` (stereo not drawn) gave CYP2C9 inh 93*, CYP2C19 inhib 78*, cytoskel mod -13, CYP2C9 act 0.1, CYP2C19 activ 0.2 and E-sel TNF inh 22.
Screening Cc1cnc(C(=O)N2CCN(S(=O)(=O)c3ccc4ccccc4c3)CC2)cn1 returned CYP2C9 inh -15, CYP2C19 inhib 23, cytoskel mod -7, CYP2C9 act 1.2, CYP2C19 activ 0.8 and E-sel TNF inh 31.
`CCOC(=O)C1CCN(C(=O)c2cn(CCOC)c(=O)c3c2c2ccccc2n3C)CC1` gave CYP2C9 inh 24, CYP2C19 inhib 10, cytoskel mod 39*, CYP2C9 act 0.8, CYP2C19 activ 0.9 and E-sel TNF inh -41.
`CC(=O)c1sc(-c2cccc(Cl)c2)nc1C` gave E-sel TNF inh -28.
For O=C(Cn1c(=O)n(Cc2ccco2)c(=O)c2cc(Cl)ccc21)NCC1CCCO1 (stereo not drawn) the results were CYP2C9 inh 7, CYP2C19 inhib 26, cytoskel mod 6, CYP2C9 act 0.9, CYP2C19 activ 0.7 and E-sel TNF inh 4.
`COc1cc(OC)cc(C(=O)N(Cc2nc(-c3cccc(C)c3)no2)C(C)C)c1` gave CYP2C9 inh 95*, CYP2C19 inhib 86*, cytoskel mod -3, CYP2C9 act 0.1, CYP2C19 activ 0.1 and E-sel TNF inh -5.
COc1ccc(OC)c(NC(=O)C2CC(=O)N(CCc3ccccc3)C2)c1 (stereo not drawn) was read as E-sel TNF inh 8.
For Cc1ccc(-c2nnc(N3CCCCC3)c3ccccc23)cc1S(=O)(=O)N(C)C the results were CYP2C9 inh 48, CYP2C19 inhib 20, cytoskel mod -6, CYP2C9 act 0.5, CYP2C19 activ 0.8 and E-sel TNF inh -48.
For COc1ccc2[nH]cc(C(=O)CN3CCC(C)CC3)c2c1 the results were CYP2C9 inh 19, CYP2C19 inhib 40, cytoskel mod -21, CYP2C9 act 0.8 and CYP2C19 activ 0.6.
O=C(/C=C/c1ccccc1Cl)c1cccnc1 was read as CYP2C9 inh 13, CYP2C19 inhib 54*, cytoskel mod 18, CYP2C9 act 0.9, CYP2C19 activ 0.5 and E-sel TNF inh -15.
`CCN(CC)c1ccc(C2C(C(=O)OC(C)C)C(=O)CC(C)(O)C2C(=O)OC(C)C)cc1` (stereo not drawn) gave CYP2C9 inh 6, CYP2C19 inhib 21, cytoskel mod -6, CYP2C9 act 0.9, CYP2C19 activ 0.8 and E-sel TNF inh -6.
Cc1nc(N2CCN(Cc3nc4ccccc4[nH]3)CC2)c2oc3ccccc3c2n1 was read as CYP2C9 inh 92*, CYP2C19 inhib 84*, cytoskel mod 3, CYP2C9 act 0.1 and CYP2C19 activ 0.2.
Screening COc1ccc2[nH]c(C)c(CCNC(=S)Nc3ccc(F)cc3)c2c1 returned E-sel TNF inh 6.
O=C(O)C(Cc1ccccc1)N1C(=O)/C(=C/c2cccc3ccccc23)SC1=S (stereo not drawn) was read as CYP2C9 inh 72*, CYP2C19 inhib 12, cytoskel mod -7, CYP2C9 act 0.3, CYP2C19 activ 0.9 and E-sel TNF inh -50.
For Clc1ccccc1-c1nnc2sc(-c3ccc(Br)o3)nn12 the results were CYP2C9 inh 47, CYP2C19 inhib 80*, cytoskel mod 10, CYP2C9 act 0.5, CYP2C19 activ 0.2 and E-sel TNF inh 6.
`O=C(CN1CCC(c2nc3ccccc3s2)CC1)NCc1cccs1` gave CYP2C9 inh -4, CYP2C19 inhib 7, cytoskel mod 7, CYP2C9 act 1, CYP2C19 activ 0.9 and E-sel TNF inh 22.
Cc1ccc(O)c(C(CC(=O)N2CCCC2)c2ccccc2)c1 (stereo not drawn) was read as E-sel TNF inh 5.
For COC(=O)Cn1c(SCc2ccccc2)nc2ccccc21 the results were CYP2C9 inh 23, CYP2C19 inhib 58*, cytoskel mod 50, CYP2C9 act 0.8, CYP2C19 activ 0.4 and E-sel TNF inh -3.
O=C(N1CCCCC1)C12CC3CC(C1)CC(C(=O)N1CCCCC1)(C3)C2 was read as CYP2C9 inh 64*, CYP2C19 inhib 66*, CYP2C9 act 0.4, CYP2C19 activ 0.3 and E-sel TNF inh -7.
Screening CN(C)c1ccc(CNCCC2(O)CCOC(C)(C)C2)cc1 (stereo not drawn) returned CYP2C9 inh 4, CYP2C19 inhib 53*, CYP2C9 act 1, CYP2C19 activ 0.5 and E-sel TNF inh -14.
